# Reference: PubChem BioAssay
# The source made the active and inactive calls. Unless noted, no rule for the calls is given here.
# Columns and labels:
# [1] = anti-His antibody binders, primary screen, artefact control for SMM control protein annotation, biochemical, small-molecule microarray, 635 nm fluorescence (AID 1128); conditions: anti-His Alexa647 antibody binding, higher = more signal;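 also: score merges feature fluorescence with signal-to-noise for each printed compound spot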
# [2] = system: Human papillomavirus type 1a E7 protein (residues 1-88); test: HPV1a E7 small-molecule binders, primary screen, biochemical, small-molecule microarray, residues 1-88, 635 nm (AID 1129); conditions: small-molecule microarray binding, fluorescence 635 nm; higher = more signal
# [3] = target: Focal adhesion kinase 1 (Homo sapiens) (UniProt Q05397); test: small-molecule microarray binders of FAK, primary screen, biochemical, 635/667 nm fluorescence, BSA, DTT (AID 1130); conditions: PTK2 binding, 635 nm fluorescence, higher = more signal;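 also: composite of spot emission at 667 nm and signal to noise over triplicate slides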
# [4] = system: Fibrinogen (Alexa647-labelled); test: fibrinogen binders on compound microarrays, profiling panel, artefact control for SMM control-protein annotation, biochemical, small-molecule microarray, 635/667 nm fluorescence (AID 1131); conditions: fibrinogen-A647 binding fluorescence, higher = more signal;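 also: z-score merges 667 nm fluorescence with per-spot signal-to-noise over triplicate slides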
# [5] = target: Follistatin (Homo sapiens) (UniProt P19883); test: follistatin binders on small-molecule microarrays, primary screen, biochemical, small-molecule microarray, 635/667 nm fluorescence (AID 1132); conditions: FST binding, 635 nm fluorescence, higher = more signal
# [6] = target: Fibroblast growth factor 2 (Homo sapiens) (UniProt P09038); test: FGF2 binders on small-molecule microarrays, primary screen, biochemical, small-molecule microarray, 635/667 nm fluorescence (AID 1133); conditions: small-molecule microarray binding, FGF2, fluorescence 635/667; higher = more signal
# [7] = mitochondrial membrane potential change in A549 cells, profiling panel, cell-based, JC-1 fluorescence, basal, 24 h, 100 nL (AID 1138); conditions: higher = more signal;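 also: A549 lung adenocarcinoma cells under basal conditions with no added stimulus; test concentration not given here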
# Lefty1 = Lefty1 binders on small-molecule microarrays, primary screen, biochemical, small-molecule microarray, 635/667 nm fluorescence (AID 1139); conditions: small-molecule microarray binding, fluorescence 635/667; higher = more signal
# [8] = system: wheat germ agglutinin (Triticum aestivum), Alexa647-labelled; test: wheat germ agglutinin binders on compound microarrays, profiling panel, artefact control for SMM control-protein annotation, biochemical, small-molecule microarray, 635/667 nm fluorescence (AID 1140); conditions: WGA-A647 binding, 635 nm fluorescence, higher = more signal;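 also: score merges 667 nm feature emission with signal to noise over triplicate slides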
# [9] = target: Luciferin 4-monooxygenase (Photinus pyralis) (UniProt P08659); test: firefly luciferase enzyme inhibitors, primary screen, biochemical, luminescence, purified enzyme, 2006 set (AID 1141); conditions: SteadyGlo luminescence, 30 min, higher = more signal, called active from +8 up or from −8 down;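 also: cell-free assay with purified firefly luciferase at 100 ng per well in PBS; test concentration not given here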
# [10] = system: Wnt5a (protein binding on small-molecule microarray); test: Wnt5a binders on small-molecule microarray, primary screen, biophysical, 635/667 nm fluorescence (AID 1142); conditions: 635 nm fluorescence, higher = more signal;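 also: fluorescence read at 667 nm with signal to noise per printed feature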
# [11] = cell viability in Huh7 cells, primary screen, cytotoxicity control for HCV replication inhibitor project, CellTiter-Glo luminescence, basal, 48 h (AID 1143); conditions: Huh7 HCV replicon, higher = more signal, called active from +8 up or from −8 down;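 also: Huh7 hepatoma cells carrying a hepatitis C replication reporter with no stimulus; test concentration not given here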
# [12] = P. aeruginosa biofilm formation inhibitors, primary screen, PAO1 strain, BacTiter-Glo luminescence, LB-PBS (AID 1144); conditions: 12 h, higher = more signal
# [13] = CREB reporter modulators without forskolin, primary screen, cell-based, PC12, CRE-LacZ reporter, unstimulated (AID 1145); conditions: no forskolin, luminescence, 4.5 h, higher = more signal, called active from +8 up or from −8 down
# [14] = CREB reporter modulators under forskolin, primary screen, cell-based, PC12, CRE-LacZ reporter, forskolin-stimulated (AID 1146); conditions: luminescence, 4.5 h, higher = more signal, called active from +8 up or from −8 down;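 also: PC12 cells with 6xCRE LacZ reporter stimulated by forskolin 10 µM; beta-galactosidase reporter signal reflecting CREB driven transcription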
# [15] = target: Streptavidin (Streptomyces avidinii) (UniProt P22629); test: streptavidin binders on small-molecule microarray, primary screen, artefact control for SMM compound annotation, biophysical, 635/667 nm fluorescence (AID 1147); conditions: streptavidin binding, higher = more signal;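 also: signal reflects streptavidin binding to arrayed compounds as a control protein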
# [16] = small-molecule binders of probe aInhba, primary screen, biochemical, small-molecule microarray, 635/667 nm fluorescence (AID 1148); conditions: higher = more signal;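 also: score merges 667nm spot fluorescence with signal-to-noise for antibody binding to printed compounds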
# Torsin-1A (Homo sapiens) [17] = target: Torsin-1A (Homo sapiens) (UniProt O14656); test: torsin A binders from cell lysate, primary screen, small-molecule microarray, wild-type, 635/667 nm (AID 1149); conditions: COS7 hTOR1A-WT lysate, 635 nm fluorescence, higher = more signal
# Torsin-1A (Homo sapiens) [18] = target: Torsin-1A (Homo sapiens) (UniProt O14656); test: small-molecule binders of mutant TOR1A in lysate, primary screen, cell lysate, small-molecule microarray, COS7 lysate, 635/667 nm fluorescence (AID 1150); conditions: COS7 hTOR1A mutant lysate, 635 nm fluorescence, higher = more signal;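 also: score pools 667 nm emission and signal to noise measuring lysate protein binding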
# [19] = system: Sonic hedgehog protein (Shh); test: small-molecule binders of Shh protein, primary screen, biochemical, small-molecule microarray, 635/667 nm fluorescence (AID 1151); conditions: small-molecule microarray binding, 635 nm fluorescence; higher = more signal;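 also: Shh protein binding to compounds spotted on small-molecule microarray slides; score combines spot fluorescence intensity with signal-to-noise across triplicate slides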
# Sequence of Follistatin (Homo sapiens) (P19883 whole entry, looked up): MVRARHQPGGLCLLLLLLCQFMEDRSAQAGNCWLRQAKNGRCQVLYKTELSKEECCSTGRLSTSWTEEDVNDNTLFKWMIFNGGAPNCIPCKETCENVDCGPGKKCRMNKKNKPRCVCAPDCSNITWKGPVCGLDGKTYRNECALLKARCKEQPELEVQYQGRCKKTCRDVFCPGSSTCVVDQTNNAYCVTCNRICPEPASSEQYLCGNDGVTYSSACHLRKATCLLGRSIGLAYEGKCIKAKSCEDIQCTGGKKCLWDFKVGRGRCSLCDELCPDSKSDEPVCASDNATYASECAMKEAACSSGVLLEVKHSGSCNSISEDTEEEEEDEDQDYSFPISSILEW
# Sequence of Torsin-1A (Homo sapiens) (O14656 whole entry, looked up): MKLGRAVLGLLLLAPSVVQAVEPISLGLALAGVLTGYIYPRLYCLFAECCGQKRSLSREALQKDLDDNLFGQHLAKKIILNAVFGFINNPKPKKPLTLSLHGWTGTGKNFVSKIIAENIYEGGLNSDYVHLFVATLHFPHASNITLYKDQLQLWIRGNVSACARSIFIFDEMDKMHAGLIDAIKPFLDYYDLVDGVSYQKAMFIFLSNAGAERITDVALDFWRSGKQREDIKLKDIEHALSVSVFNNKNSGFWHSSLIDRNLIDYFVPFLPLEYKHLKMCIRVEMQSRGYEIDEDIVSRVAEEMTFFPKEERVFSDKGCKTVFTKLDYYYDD
# Sequence of Focal adhesion kinase 1 (Homo sapiens) (Q05397 whole entry, looked up): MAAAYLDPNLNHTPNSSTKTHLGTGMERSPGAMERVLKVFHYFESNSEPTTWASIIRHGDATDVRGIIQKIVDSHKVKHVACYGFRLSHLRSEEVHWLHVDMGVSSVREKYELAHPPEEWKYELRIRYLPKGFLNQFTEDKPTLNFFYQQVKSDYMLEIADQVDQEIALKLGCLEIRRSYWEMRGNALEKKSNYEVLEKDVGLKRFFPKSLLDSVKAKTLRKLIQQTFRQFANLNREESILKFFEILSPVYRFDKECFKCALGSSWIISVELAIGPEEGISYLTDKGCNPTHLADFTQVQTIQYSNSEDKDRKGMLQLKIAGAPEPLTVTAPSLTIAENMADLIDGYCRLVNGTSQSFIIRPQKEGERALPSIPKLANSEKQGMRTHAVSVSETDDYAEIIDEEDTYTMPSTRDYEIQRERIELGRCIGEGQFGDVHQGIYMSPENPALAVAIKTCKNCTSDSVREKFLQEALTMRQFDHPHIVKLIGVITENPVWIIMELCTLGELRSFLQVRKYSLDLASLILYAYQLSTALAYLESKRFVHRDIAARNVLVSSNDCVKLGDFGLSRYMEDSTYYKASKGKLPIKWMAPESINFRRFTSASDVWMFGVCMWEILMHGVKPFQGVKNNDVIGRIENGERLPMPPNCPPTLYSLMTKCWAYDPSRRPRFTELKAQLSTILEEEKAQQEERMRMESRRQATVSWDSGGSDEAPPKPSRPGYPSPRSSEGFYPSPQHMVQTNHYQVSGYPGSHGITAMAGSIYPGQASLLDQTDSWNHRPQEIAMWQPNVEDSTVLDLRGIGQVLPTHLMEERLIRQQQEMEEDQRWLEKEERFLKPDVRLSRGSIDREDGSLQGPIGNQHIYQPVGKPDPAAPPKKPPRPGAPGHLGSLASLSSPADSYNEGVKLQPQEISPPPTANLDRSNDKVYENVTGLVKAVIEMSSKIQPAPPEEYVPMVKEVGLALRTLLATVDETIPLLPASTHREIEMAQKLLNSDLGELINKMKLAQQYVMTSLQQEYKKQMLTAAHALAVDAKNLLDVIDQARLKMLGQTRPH
# Sequence of Fibroblast growth factor 2 (Homo sapiens) (P09038 whole entry, looked up): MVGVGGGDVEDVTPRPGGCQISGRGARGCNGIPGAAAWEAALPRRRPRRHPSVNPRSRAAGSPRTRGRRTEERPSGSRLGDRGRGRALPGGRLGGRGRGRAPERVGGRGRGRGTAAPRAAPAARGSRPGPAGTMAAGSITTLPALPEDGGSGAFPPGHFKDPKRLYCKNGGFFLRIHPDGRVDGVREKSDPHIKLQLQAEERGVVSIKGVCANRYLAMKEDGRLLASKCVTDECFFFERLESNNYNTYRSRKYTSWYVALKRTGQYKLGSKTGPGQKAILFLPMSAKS
# Sequence of Streptavidin (Streptomyces avidinii) (P22629 whole entry, looked up): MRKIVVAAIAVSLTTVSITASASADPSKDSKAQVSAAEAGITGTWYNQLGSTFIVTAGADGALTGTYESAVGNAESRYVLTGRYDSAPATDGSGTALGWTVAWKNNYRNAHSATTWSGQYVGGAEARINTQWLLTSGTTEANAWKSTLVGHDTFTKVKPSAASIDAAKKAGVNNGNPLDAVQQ
# Sequence of Luciferin 4-monooxygenase (Photinus pyralis) (P08659 whole entry, looked up): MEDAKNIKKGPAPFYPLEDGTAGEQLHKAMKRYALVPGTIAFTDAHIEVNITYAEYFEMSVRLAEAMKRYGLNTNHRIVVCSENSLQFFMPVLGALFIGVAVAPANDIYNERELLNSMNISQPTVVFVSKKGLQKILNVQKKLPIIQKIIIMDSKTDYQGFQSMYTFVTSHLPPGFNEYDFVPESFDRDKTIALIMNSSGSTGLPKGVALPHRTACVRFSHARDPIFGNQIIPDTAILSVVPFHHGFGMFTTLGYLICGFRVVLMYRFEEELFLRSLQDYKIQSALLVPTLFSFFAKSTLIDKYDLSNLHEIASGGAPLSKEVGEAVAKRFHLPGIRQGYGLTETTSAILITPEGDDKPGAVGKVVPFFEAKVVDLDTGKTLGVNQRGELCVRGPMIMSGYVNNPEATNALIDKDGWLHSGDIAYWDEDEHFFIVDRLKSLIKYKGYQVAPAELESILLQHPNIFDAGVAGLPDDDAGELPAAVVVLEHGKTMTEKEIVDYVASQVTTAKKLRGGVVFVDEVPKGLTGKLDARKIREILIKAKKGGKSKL
SMILES,composite z-score [1],composite z-score [2],composite z-score [3],composite z-score [4],composite z-score [5],composite z-score [6],z-score [7],composite z-score (Lefty1),composite z-score [8],z-score [9],composite z-score [10],z-score [11],z-score [12],z-score [13],z-score [14],composite z-score [15],composite z-score [16],composite z-score (Torsin-1A (Homo sapiens) [17]),composite z-score (Torsin-1A (Homo sapiens) [18]),composite z-score [19]
CCOC(=O)C=Cc1ccccc1O,0.712,0.923,-0.0156,0.881,0.79,0.292,-1.47,0.175,0.404,-0.532 (inactive),0.0265,-4.76 (inactive),-0.203 (inactive),-0.471 (inactive),-0.586 (inactive),0.486,0.0051,0.399,0.146,0.158
C=C(C(=O)CC[C@H](OC(=O)c1ccccc1-c1ccccc1C(=O)O)c1ccccc1OCCO)C(C)C,-0.0781,0.909,0.0778,-0.115,0.991,1.24,0.743,1.01,0.423,-1.29 (inactive),0.121,-0.594 (inactive),-0.0112 (inactive),3.25 (inactive),1.19 (inactive),-0.344,0.0569,0.659,0.34,1.49
COc1ccc([Si](C)(C)[C@@H]2[C@@H](CC(=O)N3Cc4ccccc4C[C@H]3CO)O[C@]3(C(=O)N(Cc4ccc(N5CCC5=O)cc4)c4ccccc43)[C@H]2C)cc1,0.365,1.05,0.315,0.358,0.825,1.57,0.199,1.44,0.283,0.205 (inactive),0.159,-3.32 (inactive),-1.1 (inactive),0.409 (inactive),-0.448 (inactive),0.673,-0.167,-0.191,0.585,1.74
